# Publication PMC7819943, “Rice protein-binding microarrays: a tool to detect cis-acting elements near promoter regions in rice”
# Whole data set: some 39,000 sequences, median “fluorescence intensity (a.u.)” near 4,300, cut for the highest 2% near 39,000. The full list was thinned out, with the highest values kept by preference.
# Target: T1, OsSMF1 (Oryza sativa, UniProt Q6ZLB0 1-436)
# T1 sequence: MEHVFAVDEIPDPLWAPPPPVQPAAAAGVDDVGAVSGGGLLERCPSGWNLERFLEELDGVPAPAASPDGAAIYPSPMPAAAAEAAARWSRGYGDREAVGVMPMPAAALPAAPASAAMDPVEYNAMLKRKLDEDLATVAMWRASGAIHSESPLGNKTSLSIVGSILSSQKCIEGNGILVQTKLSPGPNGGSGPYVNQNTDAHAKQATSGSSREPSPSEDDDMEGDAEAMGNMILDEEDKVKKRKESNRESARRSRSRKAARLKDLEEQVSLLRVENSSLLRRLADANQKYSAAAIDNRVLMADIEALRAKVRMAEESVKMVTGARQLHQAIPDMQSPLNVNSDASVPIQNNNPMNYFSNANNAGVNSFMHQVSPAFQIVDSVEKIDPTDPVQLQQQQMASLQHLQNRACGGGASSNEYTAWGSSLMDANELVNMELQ
# Assay: protein-binding microarray (RPBM); PBS, 2% BSA, 51.3 ng/ul salmon testes DNA, 50 uM zinc acetate, 200 nM TF, 25 C, 1 h; high values mean tight binding
# Conditions: protein: recombinant; tags: N-terminal polyhistidine and DsRed monomer fusion (pET32a); chain copies: 2; label: CyDye5-dUTP incorporated in the synthesized complementary strand; 3' TTTTT single-stranded linker to array surface; dsDNA, one strand shown
# Outline: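 In PBS with 2% BSA, salmon testes DNA and 50 µM zinc acetate, 200 nM protein was incubated on a custom Agilent array at 25 °C for 1 h and then washed off. The array had been made double-stranded by primer extension with Cy5-dUTP and blocked with 2% BSA. The proteins were transcription factors fused N-terminally to polyhistidine and DsRed, expressed in E. coli BL21-CodonPlus and purified on Ni–NTA. The binding signal is per-feature fluorescence intensity (arbitrary units) from an Axon 4000B scanner.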
row,Sequence,binding signal
1,TTTTGAGCCTAGTTAGTCCATGATTAGCCATAAATGCTACCGGAGTCACCTAGTGCAG,4540 fluorescence intensity (a.u.)
2,AGTTGATAAATTTCAGAAAATTTTGATGACAAAGCAAAGCCGGAGTCACCTAGTGCAG,5580 fluorescence intensity (a.u.)
3,CGAACCGATGGTTGTGATTGTACGTGTCTACCTGATACGTCGGAGTCACCTAGTGCAG,5940 fluorescence intensity (a.u.)
4,ACAGGAATATCTCTTCGAGGGATTAAAATTCACTCCCACTCGGAGTCACCTAGTGCAG,50800 fluorescence intensity (a.u.)
5,CCATCGCCGCCGCCCTCTTCTTCTTCTTCTTGCGAAGCAACGGAGTCACCTAGTGCAG,19100 fluorescence intensity (a.u.)
6,CTCATCGTCCTCCACGTGTCCACCCATACACGTGTCGCCACGGAGTCACCTAGTGCAG,29800 fluorescence intensity (a.u.)
7,TATTGATTGATTGGTTAGTACTACAGTACTGTAGGAGTGGCGGAGTCACCTAGTGCAG,29800 fluorescence intensity (a.u.)
8,ATTTCATAAAACTGCACATTCTGGGGTTCAAGTTGCAGAACGGAGTCACCTAGTGCAG,3170 fluorescence intensity (a.u.)
9,CTGACAGCTTTTAGTTCACAAATATCAGTAAGATTTCCCTCGGAGTCACCTAGTGCAG,43200 fluorescence intensity (a.u.)
10,CCGGGAAATTCTTGTGTTGTTGTGTTGGTCTTGAGCAATTCGGAGTCACCTAGTGCAG,3630 fluorescence intensity (a.u.)
11,TGTTCCAACCCGCTCCGTGTGCTGACGTGGCATGACATGGCGGAGTCACCTAGTGCAG,44900 fluorescence intensity (a.u.)
12,AGGTGGAGGCGCCGGTGTGGGTGGTGGAGCGGGAGGAGGTCGGAGTCACCTAGTGCAG,4096 fluorescence intensity (a.u.)
13,CTTGGTGGTTTTATAGGGTGGTTTCGCTGACGTGGCGTGGCGGAGTCACCTAGTGCAG,44600 fluorescence intensity (a.u.)
14,TCCGAACATCCGCGTGTCTGCTTCTGCGCCAGCCCGAGCCCGGAGTCACCTAGTGCAG,44300 fluorescence intensity (a.u.)
15,AAAGAATGACGATATGATGTGAGAAGTTTGTGAAGACTTGCGGAGTCACCTAGTGCAG,41100 fluorescence intensity (a.u.)
16,AACATGATTTAACAGGTAACAGTCGCCCATGCCATTCTTGCGGAGTCACCTAGTGCAG,3350 fluorescence intensity (a.u.)
17,AGATTGCCATCGGACGCAGTAAAACGTGTCACTACCCCACCGGAGTCACCTAGTGCAG,7590 fluorescence intensity (a.u.)
18,CCGGTCGTCCGTCAGCATCCTCTCTTCCGTTGGTCATCCTCGGAGTCACCTAGTGCAG,4550 fluorescence intensity (a.u.)
19,TGGGGCCGTGAGGCCACGTGCCCGGCATGCCACGGTGGAGCGGAGTCACCTAGTGCAG,10000 fluorescence intensity (a.u.)
20,TGGTGATATCAATAGGATTGGAAGAGATTTGTCAGCCTATCGGAGTCACCTAGTGCAG,3450 fluorescence intensity (a.u.)
21,TAAATGTTCGTGTGGCATGCCACATCAGCACCACGTAGGACGGAGTCACCTAGTGCAG,21400 fluorescence intensity (a.u.)
22,AACATAATGTTTTAACTTAAACCTTAATAATGAAATTTCTCGGAGTCACCTAGTGCAG,3670 fluorescence intensity (a.u.)
23,TATACACCACGTTTGCTGGCTTGGCTTCCTTCCACACTCCCGGAGTCACCTAGTGCAG,4000 fluorescence intensity (a.u.)
24,CGCCGCCTCACCAGCGCCACCTCCACCTCCACCTACGTCTCGGAGTCACCTAGTGCAG,3270 fluorescence intensity (a.u.)
25,TATAAATTTGGACACATATATGAAACACATATATTGATCCCGGAGTCACCTAGTGCAG,30400 fluorescence intensity (a.u.)
26,GAGAATGATGTATGCACGCAGATGACATGGTATGATGAACCGGAGTCACCTAGTGCAG,4370 fluorescence intensity (a.u.)
27,GTGTTTATATAAGTGTTTGCATATGTACTATGTTTTAATACGGAGTCACCTAGTGCAG,3730 fluorescence intensity (a.u.)

row,Sequence,binding signal
1,CCCTGTCCTGAAACGCCGTGACGGCTTCTCCTTCTCCCTCCGGAGTCACCTAGTGCAG,8960 fluorescence intensity (a.u.)
2,ATAGGAAGGGAAGCAACGGAGGAGGAGATCGGCTGGTGGTCGGAGTCACCTAGTGCAG,7740 fluorescence intensity (a.u.)
3,GAGGCCGGGGTCGGGGCGAGCGAGGCGAGAGGGGAGGAGGCGGAGTCACCTAGTGCAG,4480 fluorescence intensity (a.u.)
4,TCTCTCTCATCCTTCCAATCGATCTCCTCGACCTGCTATGCGGAGTCACCTAGTGCAG,3440 fluorescence intensity (a.u.)
5,GTTGAATTCTGTGCGTGTAAGCAGACCTGCATTGCCGTCGCGGAGTCACCTAGTGCAG,3170 fluorescence intensity (a.u.)
6,TACAGATCGATGCGACACTCTGACACGTTACGCTCTCTCTCGGAGTCACCTAGTGCAG,6440 fluorescence intensity (a.u.)
7,TTTGATCACCGGTCCGGTCTTAATAACTATGTGGCAGACGCGGAGTCACCTAGTGCAG,3660 fluorescence intensity (a.u.)
8,TCTTATACTAAGATAATAAGATTATATCCTTGTCATCCAACGGAGTCACCTAGTGCAG,4430 fluorescence intensity (a.u.)
9,ACATAATTGTATTATGCAGAACCAAAGCAGGCCACGTGAGCGGAGTCACCTAGTGCAG,5470 fluorescence intensity (a.u.)
10,CCGTCGCCGCCAAGCATCGAGCCGCCGGCCACAGCAGCCGCGGAGTCACCTAGTGCAG,42100 fluorescence intensity (a.u.)
11,GCAAGCAAAGAAAGTTGTCATCATCCCAATCCTCCTCCGCCGGAGTCACCTAGTGCAG,4050 fluorescence intensity (a.u.)
12,AGGAGGGGTGGAGCTGGAGCTGGAGCTGTGCCAAACAGGCCGGAGTCACCTAGTGCAG,3190 fluorescence intensity (a.u.)
13,TCGCACCAAGAATTGTTCACCTACCTTCAAAGTTCCAACACGGAGTCACCTAGTGCAG,63300 fluorescence intensity (a.u.)
14,TGAATGCACGTACTGGTGATGAATCTCTGATGGATGGAAGCGGAGTCACCTAGTGCAG,3210 fluorescence intensity (a.u.)
15,TTGTGTGCATTTCGGCATTTGGCTACAAGATTCTTGCAGTCGGAGTCACCTAGTGCAG,39600 fluorescence intensity (a.u.)
16,TTTCAACAGATATTTTATTGTGACGTTGCAATTACTAAAACGGAGTCACCTAGTGCAG,4950 fluorescence intensity (a.u.)
17,CCTCGTCCGCCTTGGTCTTCTTCCAGCCGAGGAGCAACCGCGGAGTCACCTAGTGCAG,48200 fluorescence intensity (a.u.)
18,TAGGGGAGCCTCGACACGACGCCGCTGGCGTGGCGCGTCCCGGAGTCACCTAGTGCAG,9370 fluorescence intensity (a.u.)
19,ACCATGGTCTAACCTACGTGGCATGCCACGTGTGCGTGTGCGGAGTCACCTAGTGCAG,56000 fluorescence intensity (a.u.)
20,TACACTGGTGGATGTGAATCATTGGAATGCATGCCTCCTGCGGAGTCACCTAGTGCAG,3810 fluorescence intensity (a.u.)
21,ATTGGGGAGAGGAGCTGGGCGAGGCGGGGCTTGGGCTCGGCGGAGTCACCTAGTGCAG,3390 fluorescence intensity (a.u.)
22,CCACAAACATGCAAGACCAAATTCAACTTCTACAAGTTGTCGGAGTCACCTAGTGCAG,13900 fluorescence intensity (a.u.)
23,GAGGGTTTTAATTACTCACTGACATGTAGGGTCACGGGGTCGGAGTCACCTAGTGCAG,4390 fluorescence intensity (a.u.)
24,CTCTCACCATGCAAGATTTCCTTAGATTTGAGTTGAGTCACGGAGTCACCTAGTGCAG,3150 fluorescence intensity (a.u.)
25,TTCTATTCTCCCAAAATTCCTATAGAACGAGATATTCCATCGGAGTCACCTAGTGCAG,22200 fluorescence intensity (a.u.)
26,ATAAATAGAATGCTGACTGGACTGCCACGCGTACGCCATGCGGAGTCACCTAGTGCAG,22000 fluorescence intensity (a.u.)
27,AAGTTTGGCTGTATTTATTCCACACCATAATTGAAAGTTTCGGAGTCACCTAGTGCAG,3160 fluorescence intensity (a.u.)
